# From PubChem BioAssay (NCI)
# The panel holds about 83,000 compounds, 20% with a hit somewhere; the sample as a whole holds those more often.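 96-well plates, one dose, 48 hours. Percent growth reported; active if below 10.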 Calls of active or inactive are those of the source.
# System: EKVX NSCLC
# Test: NCI-60 one-dose screen, 48 h (100 = growth as untreated, 0 = no growth, -100 = all killed)
# Conditions: 10 µM unless noted
row,SMILES,growth
1,CCOC(=O)c1cnn(-c2nc(-c3ccc(F)cc3)c(C#N)c(N3CCOCC3)n2)c1N,92.9% (inactive)
2,Cc1c(O)c(=O)ccn1-c1nc2ccccc2s1,45.3% (inactive)
3,Nc1ccc(C2=NN(C(=O)c3cc(-c4ccc(Cl)cc4)nc4ccccc34)C(c3ccc(Cl)cc3)C2)cc1 (stereo not drawn),42.8% (inactive)
4,COc1ccc2nc(-c3ccc(OC)c(OC)c3)cc(-c3nnc(SCC(=O)Nc4ccc(C(C)=O)cc4)o3)c2c1,108% (inactive)
5,CNCc1cccc2c1OCCOCCOCCN(CCN1CCOCC1)S(=O)(=O)c1ccc(cc1)-c1cnc(N)c(n1)C(=O)N2,74.8% (inactive)
6,COc1cc(C2=NN(C(C)=O)C(c3cccc(Nc4ccnc5cc(C(F)(F)F)ccc45)c3)C2)cc(OC)c1OC (stereo not drawn),52.2% (inactive)
7,CC(C)CSc1nc(Nc2ccccc2)c(C#N)c(-c2ccc(F)cc2)n1,23.2% (inactive)
8,CNc1cccc2c1C(=O)c1cccc(N)c1C2=O,37.9% (inactive)
9,NC(=O)c1ccc(C2C3=C(CCCC3=O)OC3=C2C(=O)c2ccccc2C3=O)cc1 (stereo not drawn),24.6% (inactive)
10,C=CCn1c(SCC(=O)Nc2ccc(C(=O)/C=C/c3ccc(Cl)cc3)cc2)nnc1-c1cc(OC)c(OC)c(OC)c1,92.3% (inactive)
11,C=C1C(=O)O[C@H]2[C@H]1CC/C(C=Nc1c(N)cc(F)cc1Br)=C\CC[C@@]1(C)O[C@@H]21,75.2% (inactive)
12,COc1cc(-c2csc(NC(=O)Nc3ccc(Cl)cc3)n2)cc(OC)c1OC,26% (inactive)
13,COc1ccc(C(=O)c2cc(OC)c(C)c(OC)c2)cc1OC(=O)CCl,64.4% (inactive)
